# PubChem BioAssay (EPA / NIEHS)
# Inconclusive results are not listed. Calls of active or inactive are those of the source. The calls were made as follows, unless noted: active = hit-call score of the fitted dose curve at least 0.9, where 1 is the maximum; inconclusive = response in the unintended direction; inactive = score below 0.9.
# Columns and labels:
# [1] = target: rat Serotonin Transporter (SERT), Slc6a4 (gene 25553) (UniProt P31652); experiment: NVS_TR_rSERT: NovaScreen (NVS) Transporter Assay for rat Serotonin Transporter (SERT) (AID 2283375)
# Outline: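 Steps: rat forebrain membranes dosed with chemical (25 uM duplicate primary; concentration series for actives); 1 h incubation; labelled ligand bound, filtered, counted by scintillation. Activity scored as signal loss vs DMSO.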
# [2] = target: Estrogen receptor (Homo sapiens) (UniProt P03372); experiment: OT_ERa_GFPERaERE_0480: Odyssey Thera (OT) 8-hour HeLa Transcription Induction Assay for Estrogen Receptor (AID 2283381; active = hit-call score of the fitted dose curve at least 0.9, where 1 is the maximum; inactive = score below 0.9)
# Outline: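 GFP-ERE reporter, HeLa, 8 h exposure. Readout: fluorescence microscopy, high-content image analysis. Fit direction positive vs DMSO negative control.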
# [3] = target: Estrogen receptor (Homo sapiens) (UniProt P03372); experiment: OT_ERa_GFPERaERE_0120: Odyssey Thera (OT) 2-hour HeLa Transcription Induction Assay for Estrogen Receptor (AID 2283382)
# Outline: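 Fluorescence microscopy read-out: inducible fluorescent protein reporter in HeLa cells, imaged 2 h post-dose. Signal increase over DMSO negative control fitted as single primary endpoint via high content image analysis.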
# [4] = target: Estrogen receptor beta (Homo sapiens) (UniProt Q92731); experiment: OT_ER_ERbERb_1440: Odyssey Thera (OT) 24-hour HEK293T Protein-Complementation Assay for Estrogen Receptor-beta/-beta Homodimer (AID 2283380);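 also: scored as signal increase over DMSO baseline for both agonists and antagonists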
# Outline: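 HEK293T cells stably expressing ER beta LBD (aa 310-547) homodimer fragment-complementation reporter, dosed 24 h. Cells formaldehyde-fixed, Draq5-stained; gain in nuclear (agonist) or nuclear plus cytoplasmic (antagonist) fluorescence versus DMSO read by laser scanning cytometry.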
# [5] = target: Bile acid receptor (Homo sapiens) (UniProt Q96RI1); experiment: OT_FXR_FXRSRC1_0480: Odyssey Thera (OT) 8-hour HEK293T Protein-Complementation Assay for Farnesoid X receptor/SRC-1 Co-activator (AID 2283383)
# Outline: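 Fluorescence intensity read-out, 8 h post-dose, HEK293T protein-fragment complementation; FXR bait and SRC-1 prey each linked to reporter fragments. Activity scored as signal increase over DMSO negative control.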
# [6] = target: human Norepinephrine Transporter (NET), SLC6A2 (gene 6530) (UniProt P23975); experiment: NVS_TR_hNET: NovaScreen (NVS) Transporter Assay for human Norepinephrine Transporter (NET) (AID 2283377);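 also: cell-free membrane protein extracted from CHO cells expressing human NET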;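 as to AC50: displacement of radioligand from human NET seen as loss of scintillation signal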
# Outline: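 CHO cell extracts expressing the transporter; tritiated or iodinated tracer displaced competitively; filtration plus scintillation readout at 1 h. Single-point duplicates at 25 uM, concentration series for follow-up; activity = signal drop relative to DMSO.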
# [7] = target: Agonist Androgen Response Element (ARE), AR (gene 367) (UniProt P10275); experiment: OT_AR_ARELUC_AG_1440: Odyssey Thera (OT) 24-hour CHO-K1 Luciferase Assay for Agonist Androgen Response Element (ARE) (AID 2283379)
# Outline: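 Gain-of-signal reporter endpoint: cells (CHO-K1, hamster) are treated 24 h, luciferin/ATP reagent added, and luminescence compared with DMSO baseline.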
# [8] = target: mouse Estrogen Receptor alpha (Era), Esr1 (gene 13982) (UniProt P19785); experiment: NVS_NR_mERa: NovaScreen (NVS) Nuclear Receptor Binding Assay for mouse Estrogen Receptor alpha (Era) (AID 2283378);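 also: hit means loss of bound radioligand signal relative to DMSO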
# Outline: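 Test chemicals competed against a specific radioligand for binding to cell-free mouse Era. Duplicate wells at 25 uM were read 18 hours later by filter-based radiodetection, with loss of signal against DMSO scored as activity.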
# [9] = target: human Serotonin Transporter (SERT), SLC6A4 (gene 6532) (UniProt P31645); experiment: NVS_TR_hSERT: NovaScreen (NVS) Transporter Assay for human Serotonin Transporter (SERT) (AID 2283372)
# Outline: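 Human platelet membrane preparation; displacement of radioligand from serotonin transporter measured after 1 h by filtration and scintillation counting. Single 25 uM duplicate screen, then concentration series for actives, with DMSO as negative baseline.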
# [10] = tested on: rat Norepinephrine Transporter (NET), gene 83511; experiment: NVS_TR_rNET: NovaScreen (NVS) Transporter Assay for rat Norepinephrine Transporter (NET) (AID 2283373)
# Outline: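 Competitive radioligand displacement at the rat NET using forebrain membrane preparations, 1 h incubation, filter-based scintillation readout. Primary testing in duplicate at a single 25 uM concentration; confirmed actives retested across concentrations.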
# human Norepinephrine Transporter (NET), SLC6A2 (gene 6530), sequence (P23975 whole entry, looked up): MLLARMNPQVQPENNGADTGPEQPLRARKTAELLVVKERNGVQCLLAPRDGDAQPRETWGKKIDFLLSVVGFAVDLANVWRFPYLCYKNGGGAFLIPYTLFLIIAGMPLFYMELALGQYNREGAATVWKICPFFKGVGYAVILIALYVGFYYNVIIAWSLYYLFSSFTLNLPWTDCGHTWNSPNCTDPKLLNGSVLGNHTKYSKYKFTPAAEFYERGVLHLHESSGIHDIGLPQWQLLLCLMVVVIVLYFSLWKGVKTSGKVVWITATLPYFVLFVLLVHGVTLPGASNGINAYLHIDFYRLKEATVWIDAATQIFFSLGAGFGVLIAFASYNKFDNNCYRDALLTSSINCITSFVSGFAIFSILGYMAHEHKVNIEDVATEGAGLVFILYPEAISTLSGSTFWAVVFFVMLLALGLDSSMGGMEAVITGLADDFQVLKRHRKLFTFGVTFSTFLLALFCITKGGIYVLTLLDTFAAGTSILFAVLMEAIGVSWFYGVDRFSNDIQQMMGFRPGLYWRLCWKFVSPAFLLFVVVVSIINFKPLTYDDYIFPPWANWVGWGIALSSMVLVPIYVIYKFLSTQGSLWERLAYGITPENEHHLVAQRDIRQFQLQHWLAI
# Estrogen receptor (Homo sapiens), sequence (P03372 whole entry, looked up): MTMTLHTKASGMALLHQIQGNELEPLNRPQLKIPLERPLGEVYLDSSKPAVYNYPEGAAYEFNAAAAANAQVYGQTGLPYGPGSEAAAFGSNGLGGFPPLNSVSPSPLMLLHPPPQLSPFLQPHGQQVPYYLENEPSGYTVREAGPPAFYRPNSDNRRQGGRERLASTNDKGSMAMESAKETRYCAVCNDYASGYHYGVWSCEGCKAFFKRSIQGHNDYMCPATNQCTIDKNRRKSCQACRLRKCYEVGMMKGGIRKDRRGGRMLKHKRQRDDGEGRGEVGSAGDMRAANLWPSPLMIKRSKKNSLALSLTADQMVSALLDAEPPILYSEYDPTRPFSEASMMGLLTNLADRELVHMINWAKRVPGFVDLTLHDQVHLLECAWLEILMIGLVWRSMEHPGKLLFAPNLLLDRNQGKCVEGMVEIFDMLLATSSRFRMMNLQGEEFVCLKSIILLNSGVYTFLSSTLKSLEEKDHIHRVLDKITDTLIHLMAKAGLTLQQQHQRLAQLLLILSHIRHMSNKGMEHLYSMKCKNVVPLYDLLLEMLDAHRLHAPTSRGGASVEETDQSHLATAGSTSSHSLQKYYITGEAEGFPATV
# Bile acid receptor (Homo sapiens), sequence (Q96RI1 whole entry, looked up, the tested form may be a part): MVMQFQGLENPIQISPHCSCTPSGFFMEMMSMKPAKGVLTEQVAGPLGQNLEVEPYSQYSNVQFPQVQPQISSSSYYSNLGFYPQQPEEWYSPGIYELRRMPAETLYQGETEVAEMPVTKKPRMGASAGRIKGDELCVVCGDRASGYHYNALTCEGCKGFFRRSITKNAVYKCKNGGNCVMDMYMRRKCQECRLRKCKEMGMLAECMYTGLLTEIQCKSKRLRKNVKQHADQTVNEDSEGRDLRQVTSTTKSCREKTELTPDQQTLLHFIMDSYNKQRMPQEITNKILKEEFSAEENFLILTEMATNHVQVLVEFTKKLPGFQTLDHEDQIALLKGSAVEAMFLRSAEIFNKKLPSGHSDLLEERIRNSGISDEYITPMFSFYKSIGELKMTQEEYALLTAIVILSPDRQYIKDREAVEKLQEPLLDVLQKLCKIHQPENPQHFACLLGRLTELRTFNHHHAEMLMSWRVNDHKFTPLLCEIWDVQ
# mouse Estrogen Receptor alpha (Era), Esr1 (gene 13982), sequence (P19785 whole entry, looked up): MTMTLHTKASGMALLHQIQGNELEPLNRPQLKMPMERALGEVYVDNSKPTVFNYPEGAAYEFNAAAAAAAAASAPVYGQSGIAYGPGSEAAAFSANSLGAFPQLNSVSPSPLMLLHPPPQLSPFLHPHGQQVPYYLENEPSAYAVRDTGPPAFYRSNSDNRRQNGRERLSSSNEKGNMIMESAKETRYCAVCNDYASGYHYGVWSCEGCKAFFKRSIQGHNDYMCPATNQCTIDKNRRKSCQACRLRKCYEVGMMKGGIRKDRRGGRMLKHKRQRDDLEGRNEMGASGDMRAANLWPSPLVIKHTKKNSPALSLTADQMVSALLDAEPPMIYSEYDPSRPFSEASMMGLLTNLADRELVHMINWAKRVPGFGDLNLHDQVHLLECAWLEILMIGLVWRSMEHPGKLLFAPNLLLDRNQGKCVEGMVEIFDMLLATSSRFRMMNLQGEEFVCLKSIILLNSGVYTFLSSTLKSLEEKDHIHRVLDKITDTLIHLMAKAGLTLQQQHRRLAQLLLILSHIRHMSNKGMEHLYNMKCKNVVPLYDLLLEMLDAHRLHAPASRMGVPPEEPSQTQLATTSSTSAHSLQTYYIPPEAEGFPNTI
# Estrogen receptor beta (Homo sapiens), sequence (Q92731 whole entry, looked up, the tested form may be a part): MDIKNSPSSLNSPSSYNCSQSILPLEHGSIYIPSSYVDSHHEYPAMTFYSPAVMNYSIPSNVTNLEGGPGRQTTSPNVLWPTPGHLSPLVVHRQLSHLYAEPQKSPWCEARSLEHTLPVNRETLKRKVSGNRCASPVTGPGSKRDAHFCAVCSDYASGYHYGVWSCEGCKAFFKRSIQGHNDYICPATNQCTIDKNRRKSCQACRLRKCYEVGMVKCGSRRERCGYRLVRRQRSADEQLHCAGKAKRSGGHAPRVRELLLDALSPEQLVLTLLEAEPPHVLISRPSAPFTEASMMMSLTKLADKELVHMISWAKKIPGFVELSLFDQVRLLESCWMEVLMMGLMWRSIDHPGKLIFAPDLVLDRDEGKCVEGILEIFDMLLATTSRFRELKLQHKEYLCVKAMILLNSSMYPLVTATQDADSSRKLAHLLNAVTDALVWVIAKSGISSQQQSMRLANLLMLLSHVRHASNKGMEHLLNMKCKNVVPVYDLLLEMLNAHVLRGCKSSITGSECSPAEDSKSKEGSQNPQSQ
# Agonist Androgen Response Element (ARE), AR (gene 367), sequence (P10275 whole entry, looked up): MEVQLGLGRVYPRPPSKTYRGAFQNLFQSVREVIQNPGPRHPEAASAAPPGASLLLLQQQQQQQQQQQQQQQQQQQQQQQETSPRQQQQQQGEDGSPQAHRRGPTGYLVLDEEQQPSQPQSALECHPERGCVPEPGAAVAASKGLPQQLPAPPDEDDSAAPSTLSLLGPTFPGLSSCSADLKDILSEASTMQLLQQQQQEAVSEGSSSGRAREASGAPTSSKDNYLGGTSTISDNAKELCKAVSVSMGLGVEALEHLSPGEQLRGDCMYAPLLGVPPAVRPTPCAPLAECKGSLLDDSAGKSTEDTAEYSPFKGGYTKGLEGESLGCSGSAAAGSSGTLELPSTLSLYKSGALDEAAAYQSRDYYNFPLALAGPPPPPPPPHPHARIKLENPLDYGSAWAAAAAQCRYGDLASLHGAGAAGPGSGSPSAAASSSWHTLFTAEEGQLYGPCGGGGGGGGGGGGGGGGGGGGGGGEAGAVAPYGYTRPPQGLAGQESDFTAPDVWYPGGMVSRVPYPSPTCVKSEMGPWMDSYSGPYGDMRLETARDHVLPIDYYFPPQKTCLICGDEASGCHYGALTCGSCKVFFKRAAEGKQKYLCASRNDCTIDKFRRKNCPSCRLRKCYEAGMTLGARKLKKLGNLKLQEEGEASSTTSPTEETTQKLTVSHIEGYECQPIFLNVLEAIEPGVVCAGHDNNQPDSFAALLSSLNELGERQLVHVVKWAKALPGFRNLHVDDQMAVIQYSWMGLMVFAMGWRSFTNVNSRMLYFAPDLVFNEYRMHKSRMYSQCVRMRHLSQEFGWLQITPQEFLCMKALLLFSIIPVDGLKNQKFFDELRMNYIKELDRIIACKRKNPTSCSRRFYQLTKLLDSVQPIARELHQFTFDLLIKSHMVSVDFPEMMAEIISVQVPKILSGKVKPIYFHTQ
# rat Serotonin Transporter (SERT), Slc6a4 (gene 25553), sequence (P31652 whole entry, looked up): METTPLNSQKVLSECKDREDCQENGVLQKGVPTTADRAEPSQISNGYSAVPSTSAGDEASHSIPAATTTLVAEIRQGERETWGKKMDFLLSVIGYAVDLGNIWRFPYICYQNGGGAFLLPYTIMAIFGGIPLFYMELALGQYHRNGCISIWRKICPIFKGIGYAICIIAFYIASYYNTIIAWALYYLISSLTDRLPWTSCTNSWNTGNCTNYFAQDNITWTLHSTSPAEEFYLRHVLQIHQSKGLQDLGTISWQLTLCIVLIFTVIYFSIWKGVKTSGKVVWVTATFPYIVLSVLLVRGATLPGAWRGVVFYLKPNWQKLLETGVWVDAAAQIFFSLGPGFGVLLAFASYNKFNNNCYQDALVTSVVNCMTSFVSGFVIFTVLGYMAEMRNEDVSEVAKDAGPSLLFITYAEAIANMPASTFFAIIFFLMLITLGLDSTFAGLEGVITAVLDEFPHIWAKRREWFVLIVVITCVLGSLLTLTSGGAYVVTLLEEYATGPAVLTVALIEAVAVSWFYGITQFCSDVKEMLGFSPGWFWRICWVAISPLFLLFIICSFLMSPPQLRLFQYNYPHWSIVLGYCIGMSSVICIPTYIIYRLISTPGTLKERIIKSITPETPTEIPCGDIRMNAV
# human Serotonin Transporter (SERT), SLC6A4 (gene 6532), sequence (P31645 whole entry, looked up): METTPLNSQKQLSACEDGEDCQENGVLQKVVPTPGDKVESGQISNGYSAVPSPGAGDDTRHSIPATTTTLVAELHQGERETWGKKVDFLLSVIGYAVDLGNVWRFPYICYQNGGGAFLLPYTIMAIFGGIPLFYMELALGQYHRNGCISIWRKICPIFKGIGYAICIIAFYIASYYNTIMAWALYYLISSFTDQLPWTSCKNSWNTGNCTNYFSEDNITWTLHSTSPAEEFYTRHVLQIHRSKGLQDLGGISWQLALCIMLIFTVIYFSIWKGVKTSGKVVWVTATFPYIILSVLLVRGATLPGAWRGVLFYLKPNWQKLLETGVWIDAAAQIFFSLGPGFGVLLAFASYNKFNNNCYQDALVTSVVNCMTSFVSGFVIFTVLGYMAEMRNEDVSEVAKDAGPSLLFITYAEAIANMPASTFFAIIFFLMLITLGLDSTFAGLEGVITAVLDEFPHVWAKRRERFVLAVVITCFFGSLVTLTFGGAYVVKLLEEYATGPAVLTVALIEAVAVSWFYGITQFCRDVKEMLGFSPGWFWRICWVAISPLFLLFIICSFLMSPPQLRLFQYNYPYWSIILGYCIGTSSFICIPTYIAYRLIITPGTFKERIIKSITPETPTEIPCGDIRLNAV
smiles,measurement,setting,value
CCCCCCCCN(C)C,AC50,[1],12.5 µM (active)
same,outcome,[2],inactive
same,outcome,[3],inactive
CCCOc1ccc(S(=O)(=O)N2CCN(CC)CC2)cc1-c1nc2c(CC)n(Cc3ccccn3)nc2c(=O)[nH]1,outcome,[1],inactive
same,outcome,[4],inactive
same,outcome,[3],inactive
same,outcome,[5],inactive
CCN(CC)C(=S)SSC(=S)N(CC)CC,AC50,[6],0.344 µM (active)
same,outcome,[7],inactive
same,outcome,[4],inactive
same,AC50,[3],77.7 µM (active)
same,outcome,[5],inactive
OC[C@H]1O[C@@H]2O[C@H]3[C@H](O)[C@@H](O)[C@@H](O[C@H]4[C@H](O)[C@@H](O)[C@@H](O[C@H]5[C@H](O)[C@@H](O)[C@@H](O[C@H]6[C@H](O)[C@@H](O)[C@@H](O[C@H]7[C@H](O)[C@@H](O)[C@@H](O[C@H]1[C@H](O)[C@H]2O)O[C@@H]7CO)O[C@@H]6CO)O[C@@H]5CO)O[C@@H]4CO)O[C@@H]3CO,AC50,[8],10.3 µM (active)
same,outcome,[4],inactive
same,outcome,[3],inactive
CCCCC(CC)C(=O)OCCOCCOCCOC(=O)C(CC)CCCC (stereo not given),outcome,[6],inactive
same,outcome,[8],inactive
same,outcome,[7],inactive
same,outcome,[4],inactive
same,outcome,[3],inactive
c1ccc(C(O[C@@H]2CCCN(CCc3ccc4c(c3)OCO4)C2)c2ccccc2)cc1,outcome,[9],inactive
same,AC50,[10],11.4 µM (active)
same,AC50,[6],4.2 µM (active)
same,AC50,[8],25 µM (active)
same,AC50,[4],38.5 µM (active)
same,outcome,[3],inactive
c1ccc2cc3ccccc3cc2c1,AC50,[6],6.95 µM (active)
same,outcome,[4],inactive
same,outcome,[2],inactive
same,outcome,[3],inactive
same,outcome,[5],inactive
COc1cc(C(C)C)c2c(c1)S(=O)(=O)N(COc1cc(=O)n3cccc(OCCN4CCCCC4)c3n1)C2=O,AC50,[6],4.47 µM (active)
same,outcome,[7],inactive
same,AC50,[2],23.2 µM (active)
same,outcome,[3],inactive
same,outcome,[5],inactive
C[C@]12C=CC(=O)C=C1CC[C@H]1[C@@H]3C[C@@H](O)[C@](O)(C(=O)CO)[C@@]3(C)C[C@H](O)[C@@]12F,outcome,[8],inactive
same,outcome,[3],inactive
CCOC(N)=O,outcome,[8],inactive
same,outcome,[2],inactive
same,outcome,[3],inactive
CCCC(CCC)C(=O)O,outcome,[8],inactive
same,outcome,[2],inactive
same,outcome,[3],inactive
Cc1nc(-c2ccccn2)ncc1C(=O)Nn1cc(C)c2cc(F)ccc21,outcome,[7],inactive
same,outcome,[4],inactive
same,outcome,[3],inactive
CCn1nc(C)c2c1C(=O)NCC(c1ccc(O)cc1)=N2,outcome,[10],inactive
same,outcome,[4],inactive
same,outcome,[3],inactive
COc1cc2c(c(OC)c1OC)-c1ccc(OC)c(=O)cc1[C@@H](NC(C)=O)CC2,outcome,[7],inactive
same,outcome,[4],inactive
same,outcome,[2],inactive
same,outcome,[3],inactive
same,AC50,[5],0.0869 µM (active)
CNC(C)=O,outcome,[6],inactive
same,outcome,[4],inactive
same,outcome,[2],inactive
same,outcome,[3],inactive
CCc1ccc(O)c(C(C)(C)C)c1,outcome,[8],inactive
same,outcome,[4],inactive
same,outcome,[3],inactive
O=C(O)c1cccc(C[C@@H]2COc3ccc(OCc4nc5cc(F)ccc5s4)cc3[C@@H]2O)c1,outcome,[6],inactive
same,outcome,[8],inactive
same,outcome,[4],inactive
same,outcome,[2],inactive
same,outcome,[3],inactive
Nc1ccn([C@@H]2O[C@H](CO)[C@@H](O)[C@@H]2O)c(=O)n1,outcome,[8],inactive
same,AC50,[3],62.2 µM (active)
same,outcome,[5],inactive
OCCNCCO,outcome,[3],inactive
CCOc1ccc2[nH]cc(C(=O)NCc3ccccc3)c(=O)c2n1,outcome,[4],inactive
same,outcome,[3],inactive
same,outcome,[5],inactive
OC(CCl)CCl,outcome,[4],inactive
same,outcome,[2],inactive
same,outcome,[3],inactive
CC[C@H](C)C(=O)O[C@H]1C[C@H](O)C=C2C=C[C@H](C)[C@H](CC[C@@H](O)C[C@@H](O)CC(=O)O)[C@H]21,outcome,[4],inactive
same,outcome,[3],inactive
NNC(=O)c1ccncc1,outcome,[4],inactive
same,outcome,[3],inactive
O=C(O)c1cccc(C(=O)O)c1,outcome,[3],inactive
same,outcome,[5],inactive
O=C(O)[C@H](O)[C@@H](O)C(=O)O,outcome,[4],inactive
same,outcome,[2],inactive
same,outcome,[3],inactive
same,outcome,[5],inactive
NC(=O)NN=Cc1ccc([N+](=O)[O-])o1,outcome,[4],inactive
same,outcome,[2],inactive
same,outcome,[3],inactive
CCCCCCCCCCCCCCO,outcome,[4],inactive
same,outcome,[2],inactive
same,outcome,[3],inactive
O=C(NO)C1(NS(=O)(=O)c2ccc(Oc3ccc(F)cc3)cc2)CCOCC1,outcome,[4],inactive
same,outcome,[3],inactive
CCCCCCCC/C=C\CCCCCCCC(=O)OC[C@@H](O)[C@H]1OC[C@H](O)[C@H]1O,outcome,[4],inactive
same,outcome,[2],inactive
same,outcome,[3],inactive
CCCCN1C(=O)[C@@H]([C@H](O)C2CCCCC2)NC(=O)C12CCN(Cc1ccc(Oc3ccc(C(=O)O)cc3)cc1)CC2,outcome,[4],inactive
same,outcome,[3],inactive
c1ccc2ncccc2c1,outcome,[3],inactive
O=C(O)CO,outcome,[4],inactive
same,outcome,[3],inactive
CC(C)CC(C)O (stereo not given),outcome,[4],inactive
same,outcome,[2],inactive
same,outcome,[3],inactive
same,outcome,[5],inactive
NC(=O)N(O)[C@@H]1COc2cc(OCc3ccccc3)ccc21,outcome,[4],inactive
same,outcome,[3],inactive
same,outcome,[5],inactive
OC[C@H]1O[C@@](CO)(O[C@H]2O[C@H](CO)[C@@H](O)[C@H](O)[C@H]2O)[C@@H](O)[C@@H]1O,outcome,[4],inactive
same,outcome,[3],inactive
OC(Cn1cncn1)(Cn1cncn1)c1ccc(F)cc1F,outcome,[4],inactive
same,outcome,[3],inactive
Cc1ncc([C@@H](CCCCCCc2ccc3c(n2)NCCC3)CC(=O)O)cn1,outcome,[4],inactive
same,outcome,[2],inactive
same,outcome,[3],inactive
C=CN1CCCC1=O,outcome,[2],inactive
same,outcome,[3],inactive
Cn1cc[nH]c1=S,outcome,[4],inactive
same,outcome,[3],inactive
COCc1nnc(-c2ccc[n+]([O-])c2)n1-c1c(Cl)c(Cl)cc2[nH]c(=O)c(=O)[nH]c12,outcome,[4],inactive
same,outcome,[2],inactive
same,outcome,[3],inactive
same,outcome,[5],inactive
CCCCCCOC(=O)CC(CC(=O)OCCCCCC)(OC(=O)CCC)C(=O)OCCCCCC,outcome,[4],inactive
same,outcome,[3],inactive
NC(N)=O,outcome,[4],inactive
same,outcome,[2],inactive
same,outcome,[3],inactive
C[C@@H](Oc1ccc(CNC(=O)c2cccnc2Oc2ccc3c(c2)OCO3)c(F)c1)C(=O)O,outcome,[4],inactive
same,outcome,[3],inactive
same,outcome,[5],inactive
CCCCCOC(C)=O,outcome,[3],inactive
O=S1(=O)CCCO1,AC50,[4],17.5 µM (active)
same,outcome,[2],inactive
same,outcome,[3],inactive
CCCCCCCC1CCC(=O)O1 (stereo not given),outcome,[4],inactive
same,outcome,[3],inactive
CC(=O)c1ccccc1,outcome,[2],inactive
same,outcome,[3],inactive
O=C1CN(N=Cc2ccc([N+](=O)[O-])o2)C(=O)N1,outcome,[4],inactive
same,outcome,[3],inactive
Cn1c(=O)c2[nH]cnc2n(C)c1=O,outcome,[3],inactive
same,outcome,[5],inactive
OCC(CO)(CO)CO,outcome,[4],inactive
same,outcome,[2],inactive
same,outcome,[3],inactive
Cc1nccn1-c1ccc(Sc2cccc(C3(C(N)=O)CCOCC3)c2)cc1,AC50,[4],31.9 µM (active)
same,outcome,[3],inactive
same,AC50,[5],4.07 µM (active)
CC(C)c1nnc2ccc(-c3ocnc3-c3cc(F)ccc3F)cn12,outcome,[4],inactive
same,outcome,[3],inactive
same,outcome,[5],inactive
CC1(C)C(=O)N(Cl)C(=O)N1Cl,outcome,[2],inactive
same,outcome,[3],inactive
O=C(O)c1ccc2c(c1)nc(C(=O)NC1CCN(C3CC3)CC1)n2Cc1cc(-c2ccc(Cl)s2)on1,outcome,[4],inactive
same,outcome,[2],inactive
same,outcome,[3],inactive
same,outcome,[5],inactive
